# Entries with a potency or affinity are not part of this list. Calls of active or inactive are those of the source. How the calls were made is not given here.
# Biological target: KSHV LANA C-terminal domain (residues 932-1162) binding to LBS DNA (UniProt O40947)
# Test: inhibitors of C-LANA binding to LBS DNA, dose response, biochemical, fluorescence polarization, cherry-picked samples (AID 504725)
# Details: MBP-C-LANA / FAM-LBS DNA fluorescence polarization, percent change from plate compound-well median; series mostly up to 35 µM; activity change, negative = inhibition: at the top concentration
row,Structure (SMILES),"activity change, negative = inhibition"
1,CCCCN(C(=O)CSc1nnc(-c2ccc(Cl)cc2)o1)c1c(N)n(CC(C)C)c(=O)[nH]c1=O,2.06% (inactive)
2,COc1ccc(-c2cc(C(F)(F)F)n3ncc(C(=O)N4CCCCC4c4cccnc4)c3n2)cc1 (stereo not drawn),1.27% (inactive)
3,CCN(C(=O)COC(=O)c1nc2nc(C)cc(C)n2n1)C1CCCCC1,0.538% (inactive)
4,O=c1[nH]nc(CSCc2ccccc2Cl)[nH]1,1.09% (inactive)
5,Cc1ccsc1/C=N/NC(=O)Cc1ccc(Cl)cc1,-0.731% (inactive)
6,O=c1nc(N2CCOCC2)ccn1-c1nc(-c2ccccc2)sc1-c1ccccc1,3.27% (inactive)
7,Cc1ccc(NC(=O)CN2C(=O)N/C(=C/c3cc(C)n(-c4ccc(C(=O)O)cc4)c3C)C2=O)cc1,-8.71% (inactive)
8,COc1ccccc1CNC(=O)C(=O)NCC1CCCN1S(=O)(=O)c1cccs1 (stereo not drawn),0.659% (inactive)
9,O=C1CCCC2=C1C(c1ccc(O)c(O)c1)Nc1ccc3ncccc3c12 (stereo not drawn),-2.14% (inactive)
10,COc1ccc(S(=O)(=O)N2CCC(C(=O)N3CCCCC3)CC2)cc1,-2.81% (inactive)
11,CCN(CC)C(=O)C1c2ccccc2Oc2ccccc21,-2.59% (inactive)
12,Nc1nnc(CC(=O)N/N=C/c2cc([N+](=O)[O-])cc(Br)c2O)s1,-3.27% (inactive)
13,Nc1ccc(C(=O)Nc2ccc3c(O)cc(S(=O)(=O)O)cc3c2)cc1,-11.2% (inactive)
14,CCn1c(-c2ccc([N+](=O)[O-])cc2)n[nH]c1=S,4.45% (inactive)
15,COC(=O)\C(C(C)=O)=C(/C=C/C=C/C=C/N(C)C)N(C)C,0.45% (inactive)
16,CCCc1nc(NCc2ccccn2)c2nnn(Cc3ccccc3F)c2n1,1.2% (inactive)
17,S=c1c2c(nc3nc[nH]n13)CCC2,-0.257% (inactive)
18,O=c1[nH][nH]cc1C=Nc1ccc(Cl)cc1Cl,0.414% (inactive)
19,CC(=O)O[C@@H]1[C@@H](OC(C)=O)[C@H](n2ccc3cc([N+](=O)[O-])ccc32)OC[C@@H]1OC(C)=O,2.23% (inactive)

row,Structure (SMILES),"activity change, negative = inhibition"
1,O=C(CCn1c(=S)oc2ccccc21)N1CCN(c2ccc(F)cc2)CC1,1.94% (inactive)
2,CCOC(=O)c1ccc[n+](CC(=O)c2ccc(OC)cc2)c1,-1.03% (inactive)
3,Cn1c2ccccc2c2cnn(CC(=O)Nc3cccc(F)c3)c(=O)c21,-5.89% (inactive)
4,CCc1ccc(C2CC(c3cccc(Cl)c3)n3nc(N)nc3N2)cc1 (stereo not drawn),2.28% (inactive)
5,NC(=S)N/N=C/c1ccc(-c2ccc([N+](=O)[O-])cc2)o1,18% (inactive)
6,COc1ccc(-c2nc(C(=O)O)cs2)cc1OC,2.06% (inactive)
7,CCOC(=O)[C@H]1[C@H]2COc3cc(OC)ccc3[C@@H]2N2C(=O)CN(Cc3ccc(OC)cc3)C(=O)[C@@]12C,-1.58% (inactive)
8,Cn1c(=O)c2c(nc(N/N=C/c3ccc(OC(=O)c4ccco4)cc3)n2Cc2ccc(F)cc2)n(C)c1=O,1.89% (inactive)
9,CCSc1nnc(Cc2cc(=O)[nH]c(=O)[nH]2)n1-c1ccc(F)cc1,-1.06% (inactive)
10,Cc1sc2nnn(CC(=O)N3CCN(C(=O)c4ccco4)CC3)c(=O)c2c1C,-1.77% (inactive)
11,CC[C@H](C)[C@H](NC(N)=O)C(=O)Nc1ccc(NC(C)=O)cc1,3.35% (inactive)
12,Nc1ccc(-c2nc3ccc(C(=O)O)cc3s2)cc1,-0.136% (inactive)
13,COc1ccccc1CNC(=O)CCS(=O)(=O)c1cccs1,0.006% (inactive)
14,O=[N+]([O-])c1cccc(CSc2nc3ccccc3[nH]2)c1,-3.84% (inactive)
15,CCOC(=O)c1c(C)nc2cc(C)ccn12,-12.6% (inactive)
16,COc1ccc(N=C2SC(CC(=O)Nc3ccccc3)C(=O)N2Cc2ccco2)cc1 (stereo not drawn),0.033% (inactive)
17,Cc1ccc(S(=O)(=O)/N=C/c2ccc(N(C)C)cc2)cc1,-1.14% (inactive)
18,Cc1ccc(C(CC(=O)N2CCCCC2)c2ccccc2)c(O)c1C (stereo not drawn),-6% (inactive)
19,Cn1c(Cl)c(C(=O)Nc2ccc(Cl)cc2)c2ccccc21,1.43% (inactive)
